Data reported in PubChem BioAssay (Tox21).
Several values for one entry are separate records, joined by “and”; a condition that tells them apart may be missing. Equal entries are not always repeated. Records with an inconclusive call do not appear. Where a call stands in place of a potency, no number is given. A structure can be active in one record and inactive in another. Activity calls are given as the source filed them. Unless noted, calls come from the whole dose curve; as a rule, active = well fitted curve in the direction sought with a large enough effect in the repeat runs; inconclusive = weak or mixed curves; inactive = no such curve, though single readings can be large; an effect the other way counts as inactive or inconclusive.

Columns and labels:
[1] = qHTS assay to identify small molecule antagonists of the glucocorticoid receptor (GR) signaling pathway - cell viability counter screen (AID 720693); note: nearly all actives have a fitted effect of over 55% in size
[2] = qHTS assay for identifying genotoxic compounds that show differential cytotoxicity against isogenic chicken DT40 cell lines with known DNA damage response pathways - wild type cell line (AID 743012); note: nearly all actives have a fitted effect of over 60% in size; note: potency is the fitted concentration of half-maximal effect
Method in brief: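 Quantitative HTS on parental DT40 cells: 40 h compound treatment at 37 C/5% CO2, with viability then determined by CellTiter-Glo luminescence. Values serve as the DNA repair-proficient reference for differential cytotoxicity.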

[3] = qHTS assay for identifying genotoxic compounds that show differential cytotoxicity against isogenic chicken DT40 cell lines with known DNA damage response pathways - Rev3 mutant cell line (AID 743014); note: nearly all actives have a fitted effect of over 55% in size; note: potency is the fitted concentration of half-maximal effect
[4] = qHTS assay for identifying genotoxic compounds that show differential cytotoxicity against isogenic chicken DT40 cell lines with known DNA damage response pathways - Rad54/Ku70 mutant cell line (AID 743015); note: nearly all actives have a fitted effect of over 60% in size; note: potency is the fitted concentration of half-maximal effect
[5] = qHTS assay to identify small molecule antagonists of the androgen receptor (AR) signaling pathway - cell viability counter screen (AID 743033; note: nearly all actives have a fitted effect of over 45% in size)
[6] = qHTS assay to identify small molecule antagonists of the androgen receptor (AR) signaling pathway using the MDA cell line - cell viability counter screen (AID 743041; note: nearly all actives have a fitted effect of over 45% in size)
Method in brief: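 R1881-driven MDA-kb2 AR-luc cells, 3,000/well, were dosed with library compounds for 16 h; cell health came from CellTiter-Fluor fluorescence in the reporter wells.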

[7] = target: Androgen receptor (Homo sapiens) (UniProt P10275); assay: qHTS assay to identify small molecule antagonists of the androgen receptor (AR) signaling pathway (AID 743035; active = well fitted inhibition curve with a large enough effect in the signal ratio in the repeat runs, not every such curve was filed as active; the % refers to the signal ratio)
Sequence of Androgen receptor (Homo sapiens) (P10275 whole entry, looked up): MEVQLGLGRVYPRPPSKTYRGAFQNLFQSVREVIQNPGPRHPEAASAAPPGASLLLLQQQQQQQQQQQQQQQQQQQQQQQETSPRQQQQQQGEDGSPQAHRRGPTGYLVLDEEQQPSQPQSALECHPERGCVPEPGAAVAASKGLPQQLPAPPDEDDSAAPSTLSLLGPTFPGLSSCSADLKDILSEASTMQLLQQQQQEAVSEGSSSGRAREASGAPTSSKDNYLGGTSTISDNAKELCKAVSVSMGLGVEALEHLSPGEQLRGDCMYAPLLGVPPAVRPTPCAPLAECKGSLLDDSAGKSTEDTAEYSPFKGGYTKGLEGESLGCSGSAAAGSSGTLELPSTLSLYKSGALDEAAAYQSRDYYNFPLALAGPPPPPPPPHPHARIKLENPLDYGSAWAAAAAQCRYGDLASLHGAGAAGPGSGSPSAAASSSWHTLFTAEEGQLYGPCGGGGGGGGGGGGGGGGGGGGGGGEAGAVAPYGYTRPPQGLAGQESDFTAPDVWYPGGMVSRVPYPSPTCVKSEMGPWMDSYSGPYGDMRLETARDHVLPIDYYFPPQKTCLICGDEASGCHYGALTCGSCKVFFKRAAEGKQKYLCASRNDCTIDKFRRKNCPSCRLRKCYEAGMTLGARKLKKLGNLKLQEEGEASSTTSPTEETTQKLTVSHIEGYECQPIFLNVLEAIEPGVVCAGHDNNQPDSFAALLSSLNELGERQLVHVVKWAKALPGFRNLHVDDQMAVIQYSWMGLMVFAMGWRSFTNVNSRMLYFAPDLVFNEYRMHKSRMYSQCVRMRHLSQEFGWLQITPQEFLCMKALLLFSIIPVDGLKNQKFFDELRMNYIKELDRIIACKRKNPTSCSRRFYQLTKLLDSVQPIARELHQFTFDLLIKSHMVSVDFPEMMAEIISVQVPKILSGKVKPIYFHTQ
Method in brief: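 Cell line: GeneBLAzer AR-UAS-bla GripTite (HEK293). Stimulus: R1881 added after compound. Exposure: 16 h, 37C, 5% CO2. Readout: LiveBLAzer B/G FRET fluorescence after 2 h at room temperature.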

[8] = target: Androgen receptor (Homo sapiens) (UniProt P10275); assay: qHTS assay to identify small molecule agonists of the androgen receptor (AR) signaling pathway (AID 743036; active = well fitted activation curve with a large enough effect in the signal ratio in the repeat runs, with a control signal flat, not every such curve was filed as active; the % refers to the signal ratio; note: potency is the fitted concentration of half-maximal effect)
Method in brief: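 HEK293 cells stably carrying a UAS-driven beta-lactamase reporter (GeneBLAzer AR-UAS-bla-GripTite) were plated at 2,000 cells/well, rested 4 h at 37C, then exposed to compounds in DMSO for 16 h. LiveBLAzer B/G FRET substrate was added for 2 h at room temperature; fluorescence read.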

[9] = target: Androgen receptor (Homo sapiens) (UniProt P10275); assay: qHTS assay to identify small molecule agonists of the androgen receptor (AR) signaling pathway using the MDA cell line (AID 743040; note: potency is the fitted concentration of half-maximal effect; nearly all actives have a fitted effect of over 20% in size)
Method in brief: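 After a 5 h incubation at 37C and 0% CO2, MDA-kb2 reporter cells were dosed with compounds in DMSO and kept 16 h under the same conditions. Luciferase activity was then read as luminescence with ONE-Glo.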

[10] = target: Androgen receptor (Homo sapiens) (UniProt P10275); assay: qHTS assay to identify small molecule antagonists of the androgen receptor (AR) signaling pathway using the MDA cell line (AID 743042; note: nearly all actives have a fitted effect of over 55% in size)
Method in brief: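 Antagonist mode: compounds plus R1881 agonist added to MDA-kb2 AR-luc cells, incubated 16 h at 37C. Luciferase reporter luminescence quantified, with multiplexed CellTiter-Fluor readout for cell viability.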

Row | Compound | outcome [1] | Potency [2] | Potency [3] | Potency [4] | outcome [5] | Potency [6] | outcome [7] | Potency [8] | Potency [9] | outcome [10]
1 | CCCCC(C=O)CC (stereo not given) | inactive | inactive | inactive | inactive | inactive | inactive | – | – | – | –
2 | C=C(C)C(=O)OCC(C)C | inactive | inactive | inactive | inactive | inactive | inactive | – | – | – | –
3 | O=C(O)c1ccccc1C(=O)O | inactive | inactive | inactive | inactive | inactive | inactive | – | – | – | –
4 | CN(C)CCOC(=O)COc1ccc(Cl)cc1 | inactive | inactive | inactive | inactive | inactive | inactive | – | – | – | –
5 | COCCCN | inactive | inactive | inactive | inactive | inactive | inactive | – | – | – | –
6 | COCCOC(=O)c1ccccc1C(=O)OCCOC | inactive | inactive | inactive | inactive | inactive | inactive | – | – | – | –
7 | NCCN1CCNCC1 | inactive | inactive | inactive | inactive | inactive | inactive | – | – | – | –
8 | Cc1ccc2ncccc2c1 | inactive | inactive | inactive | inactive | inactive | inactive | – | – | – | –
9 | O=S(=O)(O)c1ccccc1 | inactive | inactive | inactive | inactive | inactive | inactive | – | – | – | –
10 | C=CCc1ccc(OC)c(OC)c1 | inactive | inactive | inactive | inactive | inactive | inactive | – | – | – | –
11 | Clc1ccccn1 | inactive | inactive | inactive | inactive | inactive | inactive | – | – | – | –
12 | CCNC(=S)NCC | inactive | inactive | inactive | inactive | inactive | inactive | – | – | – | –
13 | CCCCCCCCCCO | inactive | inactive | inactive | inactive | inactive | inactive | – | – | – | –
14 | COC(=O)CCCC(=O)OC | inactive | inactive | inactive | inactive | inactive | inactive | – | – | – | –
15 | Nc1nc(N)nc(-c2ccccc2)n1 | inactive | inactive | inactive | inactive | inactive | inactive | – | – | – | –
16 | CCCCCCCCCCN | inactive | inactive | inactive | inactive | inactive | inactive | – | – | – | –
17 | Brc1ccc(Br)c(Br)c1 | inactive | inactive | inactive | inactive | inactive | inactive | – | – | – | –
18 | CCCCCCCC=O | inactive | inactive | inactive | inactive | inactive | inactive | – | – | – | –
19 | CC(=O)OC1CC(C)OC(C)O1 (stereo not given) | inactive | inactive | inactive | inactive | inactive | inactive | – | – | – | –
20 | O=C(OCC1CCC2OC2C1)C1CCC2OC2C1 (stereo not given) | inactive | – | 10.1 µM (active) and 9.69 µM (active) | inactive | inactive | inactive | – | – | – | –
21 | C=CC[N+](C)(C)CC=C | inactive | inactive | inactive | inactive | inactive | inactive | – | – | – | –
22 | Cc1ccc(C(C)C)c(O)c1 | inactive | inactive and 48.6 µM (active) | inactive and 17.2 µM (active) | inactive and 61.1 µM (active) | inactive | inactive | – | – | – | –
23 | CC(C)OC(=O)COc1ccc(Cl)cc1Cl | inactive | inactive | inactive | inactive | inactive | inactive | – | – | – | –
24 | CNC(=O)Oc1ccc2c(c1)[C@]1(C)CCN(C)[C@@H]1N2C | inactive | inactive | inactive and 48.6 µM (active) | inactive | inactive | inactive | – | – | – | –
25 | CC1(C)CC(N)CC(C)(CN)C1 (stereo not given) | inactive | inactive | inactive and 54.5 µM (active) | inactive | inactive | inactive | – | – | – | –
26 | C[C@]12CCC(=O)C=C1CC[C@@H]1[C@@H]2[C@@H](O)C[C@@]2(C)[C@H]1CC[C@]2(O)C(=O)CO | inactive | inactive | inactive | inactive | – | inactive | inactive | 21.3 nM (active) and 27.8 nM (active) | 119 nM (active) and 69.3 nM (active) | inactive
27 | O=C1CCCC1 | inactive | inactive | inactive | inactive | inactive | inactive | – | – | – | –

Row | Compound | outcome [1] | Potency [2] | Potency [3] | Potency [4] | outcome [5] | Potency [6] | outcome [7] | Potency [8] | Potency [9] | outcome [10]
28 | O=C1c2ccccc2CCc2ccccc21 | inactive | – | – | – | inactive | inactive | – | – | – | –
29 | NC(=S)NNC(N)=S | inactive | inactive | inactive | inactive | inactive | inactive | – | – | – | –
30 | COc1ccc(OC)cc1 | inactive | inactive | inactive | inactive | inactive | inactive | – | – | – | –
31 | CN(C)c1ccc(O)c2c1C[C@H]1C[C@H]3[C@H](N(C)C)C(=O)C(C(N)=O)=C(O)[C@@]3(O)C(=O)C1=C2O | inactive | 21.1 µM (active) [middle of 4 runs] | 26.6 µM (active) and 18.8 µM (active) and 13.7 µM (active) | 23.7 µM (active) [middle of 4 runs] | inactive | inactive | – | – | – | –
32 | CC(C)OP(=O)(CP(=O)(OC(C)C)OC(C)C)OC(C)C | inactive | – | inactive | inactive | inactive | inactive | – | – | – | –
33 | CCCCCCCO | inactive | inactive | inactive | inactive | inactive | inactive | – | – | – | –
34 | Cc1ccc(S(=O)(=O)N=C=O)cc1 | inactive | inactive | inactive | inactive | inactive | inactive | – | – | – | –
35 | CCO[Si](CCCN)(OCC)OCC | inactive | inactive | inactive | inactive | inactive | inactive | – | – | – | –
36 | CCCCOC(=O)c1ccc(N)cc1 | inactive | inactive and 13.5 µM (active) | 9.44 µM (active) and 13.5 µM (active) | 7.5 µM (active) and 7.59 µM (active) | inactive | inactive | – | – | – | –
37 | CC(C)(C)c1cc(Cc2cc(C(C)(C)C)c(O)c(C(C)(C)C)c2)cc(C(C)(C)C)c1O | inactive | inactive and 61.1 µM (active) | 61.1 µM (active) | inactive and 54.5 µM (active) | inactive | inactive | – | – | – | –
38 | CCOC(=O)n1ccn(C)c1=S | inactive | inactive | – | – | inactive | inactive | – | – | – | –
39 | Nc1ccc(Cl)c(N)c1 | inactive | inactive | inactive | – | inactive | inactive | – | – | – | –
40 | c1ccc(Oc2ccccc2)cc1 | inactive | inactive | inactive | inactive | inactive | inactive | – | – | – | –
41 | CCCOC(=O)c1ccccc1 | inactive | inactive | inactive | inactive | inactive | inactive | – | – | – | –
42 | CC1(C)NC(=O)NC1=O | inactive | inactive | inactive | inactive | inactive | inactive | – | – | – | –
43 | COc1ccc(N)c(C)c1 | inactive | inactive | inactive | inactive | inactive | inactive | – | – | – | –
44 | CN1C(=O)CC[C@H]1c1cccnc1 | inactive | inactive | inactive | inactive | inactive | inactive | – | – | – | –
45 | CNC(=S)N(C)C | inactive | inactive | inactive | inactive | inactive | inactive | – | – | – | –
46 | C[C@]12CC[C@@H]3c4ccc(O)cc4CC[C@H]3[C@@H]1C[C@@H](O)[C@@H]2O | inactive | – | – | – | inactive | inactive | – | – | – | –
47 | CC1(C)S[C@@H]2[C@H](NC(=O)COc3ccccc3)C(=O)N2[C@H]1C(=O)O | inactive | inactive | inactive | inactive | inactive | inactive | – | – | – | –
48 | CN(C)c1ccc(Cc2ccc(N(C)C)cc2)cc1 | inactive | 27.3 µM (active) | 48.8 µM (active) and 27.3 µM (active) | 61.4 µM (active) and 24.3 µM (active) | inactive | inactive | – | – | – | –
49 | CC(=O)OCc1ccco1 | inactive | – | 27.3 µM (active) | inactive | inactive | inactive | – | – | – | –
50 | CCNc1cccc(C)c1 | inactive | inactive | inactive | inactive | inactive | inactive | – | – | – | –
51 | CC(CCl)OP(=O)(OC(C)CCl)OC(C)CCl (stereo not given) | inactive | inactive | inactive | inactive | inactive | inactive | – | – | – | –
52 | CCO[Si](CCC#N)(OCC)OCC | inactive | inactive | inactive | inactive | inactive | inactive | – | – | – | –
53 | CC1(C)OC[C@@H]2O[C@@]3(C(=O)O)OC(C)(C)O[C@H]3[C@@H]2O1 | inactive | inactive | inactive | inactive | inactive | inactive | – | – | – | –
54 | C=C(C)CNCC | inactive | inactive | inactive | inactive | inactive | inactive | – | – | – | –
